# Laboratory results from article PMC7862700, “An all-to-all approach to the identification of sequence-specific readers for epigenetic DNA modifications on cytosine”.
# What was measured:
# Assay in all cases: DAPPL (digital affinity profiling via proximity ligation, sequencing); 10 mM Tris-HCl pH 7.5, 50 mM NaCl, 1 mM DTT, 4% glycerol, room temperature, 30 min; GST-TFs on glutathione beads, 16-mer random dsDNA library, 0.1% formaldehyde crosslink after washing; high values mean tight binding
# Details in all cases: protein: recombinant; tags: N-terminal GST; dsDNA, one strand shown
# [1] = target: T1, FLI1 (Homo sapiens, UniProt Q01543 1-452)
# T1 sequence: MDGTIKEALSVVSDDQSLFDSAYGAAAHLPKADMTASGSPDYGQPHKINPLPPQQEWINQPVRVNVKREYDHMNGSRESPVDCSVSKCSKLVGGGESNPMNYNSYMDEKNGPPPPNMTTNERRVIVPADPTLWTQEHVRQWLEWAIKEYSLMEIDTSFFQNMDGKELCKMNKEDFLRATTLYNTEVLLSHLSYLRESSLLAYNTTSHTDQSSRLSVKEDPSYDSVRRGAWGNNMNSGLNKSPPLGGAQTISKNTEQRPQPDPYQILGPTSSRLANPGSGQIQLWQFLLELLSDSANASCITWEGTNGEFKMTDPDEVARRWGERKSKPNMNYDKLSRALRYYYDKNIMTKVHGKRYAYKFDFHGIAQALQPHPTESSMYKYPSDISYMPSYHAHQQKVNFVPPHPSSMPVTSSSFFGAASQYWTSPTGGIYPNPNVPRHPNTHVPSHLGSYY
# Summary of the method: (§1)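 In yeast, human transcription factors were expressed with a GST fusion, then pulled down on glutathione beads and given DNA barcodes. Pooled with a tag-only sample, they were exposed to 200 nmole of a 16-mer random double-stranded DNA library (Tris/NaCl/DTT/glycerol buffer, room temperature, 30 min), washed, crosslinked with 0.1% formaldehyde, proximity-ligated using BsaI/T4 ligase for 1 h at 37 °C, PCR-amplified and read on an Illumina NextSeq500. Each hexamer's frequency of reads for a factor, divided by the matching frequency for the tag-only sample, gives the binding signal.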
# [2] = target: T2, FEV (Homo sapiens, UniProt Q99581 1-238)
# T2 sequence: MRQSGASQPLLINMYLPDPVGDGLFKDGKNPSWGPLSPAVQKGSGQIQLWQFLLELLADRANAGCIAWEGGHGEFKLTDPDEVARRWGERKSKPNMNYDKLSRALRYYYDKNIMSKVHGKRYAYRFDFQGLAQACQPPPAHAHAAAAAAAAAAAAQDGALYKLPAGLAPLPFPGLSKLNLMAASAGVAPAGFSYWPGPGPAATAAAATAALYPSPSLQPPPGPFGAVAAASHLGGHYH
# Summary of the method: as §1
# [3] = target: ELF4 (Homo sapiens, UniProt Q99607 1-663)
# Summary of the method: as §1
# [4] = target: T3, ELK4 (Homo sapiens, UniProt P28324-2 1-405)
# T3 sequence: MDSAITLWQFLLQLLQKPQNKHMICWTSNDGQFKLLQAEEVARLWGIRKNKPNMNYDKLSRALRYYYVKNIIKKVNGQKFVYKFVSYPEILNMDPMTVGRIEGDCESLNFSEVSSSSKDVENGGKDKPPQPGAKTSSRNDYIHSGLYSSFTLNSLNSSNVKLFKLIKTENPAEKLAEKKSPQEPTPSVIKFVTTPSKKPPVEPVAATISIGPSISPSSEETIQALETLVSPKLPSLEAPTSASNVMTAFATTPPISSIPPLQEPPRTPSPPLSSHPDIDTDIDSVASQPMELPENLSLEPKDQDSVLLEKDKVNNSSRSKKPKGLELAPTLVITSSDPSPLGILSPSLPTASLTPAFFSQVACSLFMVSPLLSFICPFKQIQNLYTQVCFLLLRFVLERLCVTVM
# Summary of the method: as §1
# [5] = target: T4, EHF (Homo sapiens, UniProt Q9NZC4 1-300)
# T4 sequence: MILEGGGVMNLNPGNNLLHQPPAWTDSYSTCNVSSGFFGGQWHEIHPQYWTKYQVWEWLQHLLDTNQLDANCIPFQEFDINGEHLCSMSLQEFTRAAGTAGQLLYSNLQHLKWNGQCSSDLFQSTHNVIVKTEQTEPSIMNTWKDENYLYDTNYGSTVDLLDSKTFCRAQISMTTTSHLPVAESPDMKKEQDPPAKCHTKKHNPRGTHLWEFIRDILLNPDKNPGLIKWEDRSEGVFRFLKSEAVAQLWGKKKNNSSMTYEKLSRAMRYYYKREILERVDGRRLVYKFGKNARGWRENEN
# Summary of the method: as §1
# [6] = target: SPIB (Homo sapiens, UniProt Q01892 1-262)
# Summary of the method: as §1
# [7] = target: T5, ETV2 (Homo sapiens, UniProt O00321 1-342)
# T5 sequence: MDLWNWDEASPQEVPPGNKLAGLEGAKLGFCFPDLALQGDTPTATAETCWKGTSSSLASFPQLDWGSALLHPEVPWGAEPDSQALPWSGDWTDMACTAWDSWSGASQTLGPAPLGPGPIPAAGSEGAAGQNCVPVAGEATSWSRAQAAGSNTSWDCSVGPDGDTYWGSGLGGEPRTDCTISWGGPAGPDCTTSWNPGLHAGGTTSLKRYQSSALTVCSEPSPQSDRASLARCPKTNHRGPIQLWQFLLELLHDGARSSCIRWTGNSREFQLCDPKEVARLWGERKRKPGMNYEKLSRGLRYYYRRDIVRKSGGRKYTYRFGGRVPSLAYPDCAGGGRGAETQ
# Summary of the method: as §1
# [8] = target: T6, ETV7 (Homo sapiens, UniProt Q9Y603 1-341)
# T6 sequence: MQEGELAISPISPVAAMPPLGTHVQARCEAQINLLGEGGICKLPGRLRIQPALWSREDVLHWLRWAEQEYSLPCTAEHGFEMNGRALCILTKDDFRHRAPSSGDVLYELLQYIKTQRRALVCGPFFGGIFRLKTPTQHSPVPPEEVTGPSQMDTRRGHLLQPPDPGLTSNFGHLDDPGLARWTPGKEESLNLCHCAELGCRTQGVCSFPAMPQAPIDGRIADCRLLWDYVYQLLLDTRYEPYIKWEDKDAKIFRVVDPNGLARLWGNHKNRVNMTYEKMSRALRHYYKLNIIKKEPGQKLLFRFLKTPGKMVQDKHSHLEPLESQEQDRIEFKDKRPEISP
# Summary of the method: as §1
# [9] = target: T7, ETV3 (Homo sapiens, UniProt P41162-2 1-143)
# T7 sequence: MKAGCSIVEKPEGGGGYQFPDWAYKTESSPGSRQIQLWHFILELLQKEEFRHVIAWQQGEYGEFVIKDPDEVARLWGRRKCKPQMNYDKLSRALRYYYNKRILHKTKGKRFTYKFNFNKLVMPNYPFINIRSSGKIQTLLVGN
# Summary of the method: as §1
# [10] = target: ETV6 (Homo sapiens, UniProt P41212 1-452)
# Summary of the method: as §1
# [11] = target: T8, GABPA (Homo sapiens, UniProt Q06546 1-454)
# T8 sequence: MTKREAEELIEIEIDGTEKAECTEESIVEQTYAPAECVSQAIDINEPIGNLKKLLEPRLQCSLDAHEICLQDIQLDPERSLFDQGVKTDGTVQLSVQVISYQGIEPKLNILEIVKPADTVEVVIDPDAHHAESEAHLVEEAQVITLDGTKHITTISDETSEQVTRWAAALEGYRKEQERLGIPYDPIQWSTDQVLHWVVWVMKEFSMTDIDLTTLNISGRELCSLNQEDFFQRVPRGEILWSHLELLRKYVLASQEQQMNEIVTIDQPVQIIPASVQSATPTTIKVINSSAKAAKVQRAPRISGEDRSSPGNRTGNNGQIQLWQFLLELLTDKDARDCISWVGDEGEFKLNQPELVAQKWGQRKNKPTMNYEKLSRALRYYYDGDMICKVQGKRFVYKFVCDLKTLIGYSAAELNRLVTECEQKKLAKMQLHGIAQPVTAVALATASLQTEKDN
# Summary of the method: as §1
# [12] = target: T9, ELK3 (Homo sapiens, UniProt P41970 1-407)
# T9 sequence: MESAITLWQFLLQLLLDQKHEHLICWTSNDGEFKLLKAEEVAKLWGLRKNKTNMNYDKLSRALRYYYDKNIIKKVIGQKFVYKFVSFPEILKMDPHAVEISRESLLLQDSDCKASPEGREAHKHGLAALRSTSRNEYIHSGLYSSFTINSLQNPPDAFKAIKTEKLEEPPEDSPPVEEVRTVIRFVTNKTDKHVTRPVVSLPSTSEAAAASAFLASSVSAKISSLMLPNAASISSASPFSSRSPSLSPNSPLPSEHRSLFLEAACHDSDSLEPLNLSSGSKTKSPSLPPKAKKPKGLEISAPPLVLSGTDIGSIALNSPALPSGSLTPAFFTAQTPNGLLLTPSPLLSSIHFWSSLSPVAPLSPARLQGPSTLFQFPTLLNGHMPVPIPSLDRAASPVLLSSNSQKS
# Summary of the method: as §1
# [13] = target: T10, ELK1 (Homo sapiens, UniProt P19419 1-428)
# T10 sequence: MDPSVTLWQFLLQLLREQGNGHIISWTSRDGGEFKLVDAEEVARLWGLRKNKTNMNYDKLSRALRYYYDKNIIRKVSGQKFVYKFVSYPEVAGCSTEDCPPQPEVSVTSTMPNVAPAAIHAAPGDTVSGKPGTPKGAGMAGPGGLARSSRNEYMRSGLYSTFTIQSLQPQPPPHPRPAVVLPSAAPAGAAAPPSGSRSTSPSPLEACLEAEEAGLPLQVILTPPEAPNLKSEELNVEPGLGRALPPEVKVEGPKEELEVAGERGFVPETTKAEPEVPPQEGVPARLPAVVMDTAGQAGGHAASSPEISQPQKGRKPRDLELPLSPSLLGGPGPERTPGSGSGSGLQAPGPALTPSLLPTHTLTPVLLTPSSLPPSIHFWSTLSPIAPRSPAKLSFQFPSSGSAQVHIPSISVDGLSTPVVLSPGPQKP
# Summary of the method: as §1
# [14] = target: ETV1 (Homo sapiens, UniProt P50549 1-477)
# Summary of the method: as §1
# [15] = target: T11, ERF (Homo sapiens, UniProt P50548 1-548)
# T11 sequence: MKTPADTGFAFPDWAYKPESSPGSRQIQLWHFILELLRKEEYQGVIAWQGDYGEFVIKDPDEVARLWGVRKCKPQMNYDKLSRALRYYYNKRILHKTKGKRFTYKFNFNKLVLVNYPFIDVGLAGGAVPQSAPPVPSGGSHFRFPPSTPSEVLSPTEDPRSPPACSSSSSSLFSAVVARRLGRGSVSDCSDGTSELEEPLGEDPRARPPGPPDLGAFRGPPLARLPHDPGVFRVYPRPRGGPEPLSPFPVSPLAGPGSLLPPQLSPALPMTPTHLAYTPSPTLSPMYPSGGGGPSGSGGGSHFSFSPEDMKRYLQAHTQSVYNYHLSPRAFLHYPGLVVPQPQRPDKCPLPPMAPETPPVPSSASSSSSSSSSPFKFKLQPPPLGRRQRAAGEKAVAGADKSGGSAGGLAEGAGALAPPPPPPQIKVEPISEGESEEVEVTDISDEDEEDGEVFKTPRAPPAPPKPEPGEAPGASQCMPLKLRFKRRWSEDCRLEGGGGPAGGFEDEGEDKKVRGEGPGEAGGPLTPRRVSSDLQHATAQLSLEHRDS
# Summary of the method: as §1
# Sequence of SPIB (Q01892 whole entry): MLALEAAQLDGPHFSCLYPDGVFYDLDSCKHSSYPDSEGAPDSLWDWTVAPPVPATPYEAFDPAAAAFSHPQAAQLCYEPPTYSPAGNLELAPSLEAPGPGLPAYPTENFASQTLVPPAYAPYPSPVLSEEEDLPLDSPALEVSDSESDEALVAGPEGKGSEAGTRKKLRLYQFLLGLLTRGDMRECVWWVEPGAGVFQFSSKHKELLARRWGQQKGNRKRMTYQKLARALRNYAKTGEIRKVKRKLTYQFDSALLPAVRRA
# Sequence of ETV6 (P41212 whole entry): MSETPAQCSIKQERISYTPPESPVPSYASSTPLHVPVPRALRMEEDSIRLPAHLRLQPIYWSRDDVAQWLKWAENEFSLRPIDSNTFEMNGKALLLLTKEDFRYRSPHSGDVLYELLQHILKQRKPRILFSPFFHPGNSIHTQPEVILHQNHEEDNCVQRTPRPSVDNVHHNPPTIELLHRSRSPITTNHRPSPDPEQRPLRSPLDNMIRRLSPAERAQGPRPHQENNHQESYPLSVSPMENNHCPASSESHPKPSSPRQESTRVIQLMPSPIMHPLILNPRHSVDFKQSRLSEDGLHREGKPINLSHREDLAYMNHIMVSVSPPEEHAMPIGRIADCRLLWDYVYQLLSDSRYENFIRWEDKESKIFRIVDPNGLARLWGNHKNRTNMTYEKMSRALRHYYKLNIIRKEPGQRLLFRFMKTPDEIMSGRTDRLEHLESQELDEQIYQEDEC
# Sequence of ETV1 (P50549 whole entry): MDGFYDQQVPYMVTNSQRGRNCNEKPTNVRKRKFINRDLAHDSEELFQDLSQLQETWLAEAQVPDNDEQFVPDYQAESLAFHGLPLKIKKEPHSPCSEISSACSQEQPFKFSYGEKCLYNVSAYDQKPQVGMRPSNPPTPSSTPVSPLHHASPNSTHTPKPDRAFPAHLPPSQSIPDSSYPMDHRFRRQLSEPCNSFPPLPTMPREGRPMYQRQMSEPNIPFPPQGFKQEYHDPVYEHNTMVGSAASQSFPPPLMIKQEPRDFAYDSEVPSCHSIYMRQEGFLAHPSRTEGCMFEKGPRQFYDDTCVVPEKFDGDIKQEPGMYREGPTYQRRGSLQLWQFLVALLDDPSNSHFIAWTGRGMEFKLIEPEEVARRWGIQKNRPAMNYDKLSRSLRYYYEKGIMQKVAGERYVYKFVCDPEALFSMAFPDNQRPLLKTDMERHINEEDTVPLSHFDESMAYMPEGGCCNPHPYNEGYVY
# Sequence of ELF4 (Q99607 whole entry): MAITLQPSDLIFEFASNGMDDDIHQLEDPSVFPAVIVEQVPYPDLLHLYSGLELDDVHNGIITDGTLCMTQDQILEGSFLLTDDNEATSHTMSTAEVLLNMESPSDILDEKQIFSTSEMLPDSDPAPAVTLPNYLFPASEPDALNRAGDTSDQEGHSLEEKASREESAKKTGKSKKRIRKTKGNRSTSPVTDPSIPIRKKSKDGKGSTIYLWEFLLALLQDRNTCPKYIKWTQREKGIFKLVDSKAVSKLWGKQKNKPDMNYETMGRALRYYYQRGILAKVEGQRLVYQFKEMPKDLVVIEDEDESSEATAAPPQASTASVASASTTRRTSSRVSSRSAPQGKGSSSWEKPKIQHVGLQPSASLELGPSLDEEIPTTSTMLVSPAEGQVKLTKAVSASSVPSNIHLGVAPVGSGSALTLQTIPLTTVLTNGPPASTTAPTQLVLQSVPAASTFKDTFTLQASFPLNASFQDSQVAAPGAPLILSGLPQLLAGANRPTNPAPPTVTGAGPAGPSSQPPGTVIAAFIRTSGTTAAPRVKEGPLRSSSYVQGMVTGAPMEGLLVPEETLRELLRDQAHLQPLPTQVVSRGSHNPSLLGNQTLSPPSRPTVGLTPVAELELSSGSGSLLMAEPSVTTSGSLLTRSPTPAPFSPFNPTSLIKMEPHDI
sequence,measurement,setting,value
CCACAG,binding signal,[1],"1.01 fold enrichment (6-mer frequency, TF over GST control)"
same,binding signal,[2],"1.01 fold enrichment (6-mer frequency, TF over GST control)"
same,binding signal,[3],"1.03 fold enrichment (6-mer frequency, TF over GST control)"
same,binding signal,[4],"1.04 fold enrichment (6-mer frequency, TF over GST control)"
TGCGGT,binding signal,[1],"1.09 fold enrichment (6-mer frequency, TF over GST control)"
same,binding signal,[5],"1.07 fold enrichment (6-mer frequency, TF over GST control)"
same,binding signal,[6],"1.02 fold enrichment (6-mer frequency, TF over GST control)"
same,binding signal,[7],"1.08 fold enrichment (6-mer frequency, TF over GST control)"
same,binding signal,[8],"1 fold enrichment (6-mer frequency, TF over GST control)"
same,binding signal,[9],"1.01 fold enrichment (6-mer frequency, TF over GST control)"
same,binding signal,[10],"1.03 fold enrichment (6-mer frequency, TF over GST control)"
GACTCA,binding signal,[1],"1.06 fold enrichment (6-mer frequency, TF over GST control)"
same,binding signal,[11],"1.02 fold enrichment (6-mer frequency, TF over GST control)"
same,binding signal,[6],"1.09 fold enrichment (6-mer frequency, TF over GST control)"
same,binding signal,[12],"1.04 fold enrichment (6-mer frequency, TF over GST control)"
same,binding signal,[2],"1 fold enrichment (6-mer frequency, TF over GST control)"
GGTCTG,binding signal,[1],"1.03 fold enrichment (6-mer frequency, TF over GST control)"
same,binding signal,[13],"1.11 fold enrichment (6-mer frequency, TF over GST control)"
same,binding signal,[11],"1.02 fold enrichment (6-mer frequency, TF over GST control)"
same,binding signal,[6],"1 fold enrichment (6-mer frequency, TF over GST control)"
same,binding signal,[12],"1.03 fold enrichment (6-mer frequency, TF over GST control)"
same,binding signal,[4],"1.07 fold enrichment (6-mer frequency, TF over GST control)"
same,binding signal,[7],"1.07 fold enrichment (6-mer frequency, TF over GST control)"
same,binding signal,[14],"1.07 fold enrichment (6-mer frequency, TF over GST control)"
same,binding signal,[15],"1.09 fold enrichment (6-mer frequency, TF over GST control)"
same,binding signal,[10],"1.02 fold enrichment (6-mer frequency, TF over GST control)"
